This note sets out measurements from PubChem BioAssay (NCI).

The panel holds about 83,000 compounds, 20% with a hit somewhere; the sample as a whole holds those more often.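 Single-concentration screen, 48 h exposure, 96-well plates. Endpoint: percent growth. Below 10 = active.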 A number with no mark means an inactive call. The source made the active and inactive calls.

Some test systems named below: SR leukemia; OVCAR-8 ovarian; OVCAR-5 ovarian; OVCAR-4 ovarian; SK-OV-3 ovarian; IGROV1 ovarian; OVCAR-3 ovarian; HS 578T breast; NCI/ADR-RES ovarian; T-47D breast; BT-549 breast; MDA-MB-435 melanoma; MCF7 breast; HCT-116 colon; HCC-2998 colon; KM12 colon; RPMI-8226 leukemia; SW-620 colon.
What all share (test): NCI-60 one-dose screen, 48 h (100 = growth as untreated, 0 = no growth, -100 = all killed)
What all share (conditions): 10 µM unless noted

Consider `CCN1Cc2nc3sc(C)c(C)c3c(=O)n2C=C1C`, for which the growth in the assay on SR leukemia is -9.23% (active); in the assay with OVCAR-8 ovarian, 38.1%; in the assay with OVCAR-5 ovarian, 85.9%; in the assay on OVCAR-4 ovarian, 42.3%; in the assay on SK-OV-3 ovarian it was 115%; in the assay on IGROV1 ovarian it was 30.1%. For the same compound, the growth in the assay on OVCAR-3 ovarian is 46%; with HS 578T breast it was 43.2%; with NCI/ADR-RES ovarian it was 30.9%; with T-47D breast it was 37.1%; with BT-549 breast, -5.48% (active); with MDA-MB-435 melanoma, 48.1%. The growth in the assay with MCF7 breast is -41.8% (active); in the assay on HCT-116 colon, -24.9% (active); in the assay with HCC-2998 colon it was 81.2%; with KM12 colon it was 14.5%.
Consider `O=[N+]([O-])c1ccc(NC(=S)N/N=C/c2cc3ccccc3n3nnnc23)cc1`, for which the growth is 4.33% (active) with SR leukemia; 47.7% in the assay on RPMI-8226 leukemia; 71.2% in the assay on OVCAR-8 ovarian; 79.6% in the assay with OVCAR-5 ovarian; 63.8% with OVCAR-4 ovarian; 73.7% with SK-OV-3 ovarian. For the same compound, the growth in the assay on IGROV1 ovarian was 54.5%; with OVCAR-3 ovarian, 14.3%; with HS 578T breast, 67%; with NCI/ADR-RES ovarian it was 51.7%; in the assay on T-47D breast it was 46.5%; in the assay with SW-620 colon it was 24.4%. Besides, the growth is 13.8% with MCF7 breast, 61.3% in the assay on HCT-116 colon, 54% in the assay on HCC-2998 colon and 66.9% in the assay on KM12 colon.
As for `CC(C)(C)c1cc(C=O)cc(C(C)(C)C)c1O`, the growth in the assay with SR leukemia was 101%; in the assay on RPMI-8226 leukemia, 72.7%; with OVCAR-8 ovarian, 94.1%; in the assay on OVCAR-5 ovarian it was 108%; with OVCAR-4 ovarian, 98.7%; with SK-OV-3 ovarian it was 110%. Besides, the growth with IGROV1 ovarian was 106%; in the assay with OVCAR-3 ovarian, 101%; in the assay on NCI/ADR-RES ovarian, 98.8%; in the assay on T-47D breast it was 110%; in the assay on BT-549 breast it was 92.5%; in the assay with MDA-MB-435 melanoma it was 111%. The growth in the assay on SW-620 colon is 97.7%; in the assay on HCT-116 colon, 92.9%; in the assay with HCC-2998 colon it was 93.6%; in the assay with KM12 colon it was 99.6%.
For the compound `CC1=C(C(=O)/C=C/c2c[nH]c3ccccc23)C(c2ccccc2)NC(=S)N1` (configuration not stated), the growth with SR leukemia was 88.8%; in the assay with RPMI-8226 leukemia it was 101%; in the assay with OVCAR-5 ovarian, 96.7%; in the assay on OVCAR-4 ovarian it was 101%; in the assay with SK-OV-3 ovarian, 95.4%; with IGROV1 ovarian it was 76.8%. For the same compound, the growth in the assay on OVCAR-3 ovarian is 98.5%; in the assay with HS 578T breast, 95.9%; with NCI/ADR-RES ovarian, 97.1%; in the assay with T-47D breast, 98.6%; with BT-549 breast, 107%; in the assay with MDA-MB-435 melanoma, 97.4%. The growth in the assay with SW-620 colon is 91.7%; with MCF7 breast, 95.4%; in the assay with HCT-116 colon, 93.3%; in the assay with HCC-2998 colon, 108%; in the assay with KM12 colon it was 106%.
As for `O=C(CCN1CCCC1)Nc1ccc2c(Nc3ccc(F)cc3)c3ccccc3nc2c1`, the growth in the assay with SR leukemia was -20.9% (active); in the assay with RPMI-8226 leukemia it was -37.1% (active); with OVCAR-5 ovarian, 12.9%; with OVCAR-4 ovarian it was -16.1% (active); with SK-OV-3 ovarian, 38.4%; with IGROV1 ovarian, 0.357% (active). The growth with OVCAR-3 ovarian is -31.5% (active); in the assay on HS 578T breast it was 25.2%; with NCI/ADR-RES ovarian it was 33.8%; in the assay with T-47D breast, 7.84% (active); in the assay on BT-549 breast, 51.2%; in the assay with MDA-MB-435 melanoma it was -94.9% (active). Also, the growth in the assay with SW-620 colon was -25% (active); with MCF7 breast, -19.9% (active); with HCT-116 colon it was -54.2% (active); with HCC-2998 colon, -80.3% (active); in the assay with KM12 colon it was 0.928% (active).
With `CCCOc1ccc(/C=N/Nc2cc(C)nc3ccc(Br)cc23)cc1`, the growth in the assay on SR leukemia was -1.3% (active); in the assay on RPMI-8226 leukemia, 58.9%; in the assay on OVCAR-5 ovarian, 111%; in the assay with OVCAR-4 ovarian, 88.1%; in the assay with SK-OV-3 ovarian, 90.9%; with IGROV1 ovarian, 90.4%. Also, the growth in the assay on OVCAR-3 ovarian is 99.8%; with HS 578T breast it was 106%; in the assay with NCI/ADR-RES ovarian it was 97.2%; in the assay on T-47D breast, 96.4%; in the assay on BT-549 breast, 99.3%; in the assay on MDA-MB-435 melanoma it was 85.8%. In addition, the growth in the assay with SW-620 colon is 6.14% (active); in the assay on MCF7 breast it was 37.3%; in the assay with HCT-116 colon, 26.6%; in the assay with HCC-2998 colon, 57.3%; in the assay on KM12 colon, 76.2%.
Turning to `Cc1nnc2c(Cc3ccccc3)nc3ccccc3n12`, the growth in the assay with SR leukemia was 94.6%; with RPMI-8226 leukemia, 93.2%; in the assay with OVCAR-8 ovarian, 104%; in the assay on OVCAR-5 ovarian it was 90.7%; in the assay with SK-OV-3 ovarian it was 99.1%; in the assay on IGROV1 ovarian it was 121%. Moreover, the growth with OVCAR-3 ovarian is 94%; with HS 578T breast it was 104%; with NCI/ADR-RES ovarian, 87.4%; in the assay on T-47D breast, 92.4%; with BT-549 breast it was 91.8%; in the assay with MDA-MB-435 melanoma it was 93.2%. Besides, the growth in the assay with SW-620 colon is 97.3%; in the assay on MCF7 breast, 97.9%; in the assay with HCT-116 colon, 93.1%; in the assay with HCC-2998 colon, 97.8%; in the assay with KM12 colon, 97.5%.
As to `COc1ccc(OC)c(CCn2cncc2-c2c[nH]c3ccccc23)c1`, the growth in the assay on SR leukemia is 60.1%; in the assay on RPMI-8226 leukemia, 45.6%; with OVCAR-8 ovarian, 89.4%; in the assay on OVCAR-5 ovarian, 94.4%; with OVCAR-4 ovarian it was 44.6%; with SK-OV-3 ovarian, 72.9%. Moreover, the growth is 44% with IGROV1 ovarian; 57% in the assay on OVCAR-3 ovarian; 71.1% with NCI/ADR-RES ovarian; 45.8% with T-47D breast; 83.8% in the assay on BT-549 breast; 58.9% in the assay on MDA-MB-435 melanoma. The growth is 71% with MCF7 breast, 77.7% with HCT-116 colon, 91.8% in the assay with HCC-2998 colon and 89.1% in the assay with KM12 colon.
